In all, about 20,000 compounds went through this assay and about 85 (0.4%) were called active.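 Rule for the calls: active = cell survival signal 2 SD away from solvent-only control wells, confirmed on one or two retests; inactive = the rest.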 What follows is part of a selection rich in actives, with near analogues and random picks from the rest.

The assay is described as follows: phospholipid synthesis inhibitors, CHO cells, primary screen, ZR-82 cells, Enamine library, screen 3 (AID 1347385).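 Note: 3 h compound exposure then viability read about one day after UV.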 To be noted: ZR-82 CHO cells, pyrene fatty acid UV survival, CellTiter Blue, peroxisome-deficient CHO-K1 mutant line, plus DGAT-1, DGAT-2 and ACAT inhibitors; at 10 µM unless noted.
On to `C#CCN=Cc1c(O)n(CCOC)c(=S)[nH]c1=O`, for which the outcome was inactive. The value for `CN(C(=O)COC(=O)CN1C(=O)NC2(CCCC2)C1=O)C1CCCCC1` was “inactive”; that for `C#CC(CC)(CC)NC(=O)CCc1nc2sc3c(c2c(=O)[nH]1)CCCC3` was “inactive”; that for `Cn1cc(-c2nn(-c3ccccc3)cc2/C=N/NC(N)=S)c2ccccc21` was “inactive [setting not given]”. `O=C1Nc2ccc([N+](=O)[O-])cc2/C1=N/n1cnnc1`: the outcome is “inactive [setting not given]”. Take `Nc1nnc(SCC(=O)O)s1`: the outcome was inactive. Regarding `Cc1cc(C)nc(N/N=C/c2ccncc2)n1`, the outcome is “inactive [setting not given]”.

Regarding `COc1ccccc1OCCOCCOc1ccccc1OC`, the outcome was inactive. For the compound `CCCSc1nsc(N)n1`, the outcome was inactive. The value for `Fc1ccc(NC(=S)NNc2ccnc3cc(Cl)ccc23)cc1Cl` was “inactive”; that for `CCOC(=O)c1c(C)[nH]c(C(=O)OCC(=O)C(C)(C)C)c1C` was “inactive”; that for `CC(Sc1nnc(-c2ccc(C(C)(C)C)cc2)o1)c1nnc(-c2ccc([N+](=O)[O-])cc2)o1` (centres undefined) was “inactive”. In the case of `CCCCNC(=S)N(C)/N=C1\C(=O)Nc2ccc([N+](=O)[O-])cc21`, the outcome is “inactive [setting not given]”.

`Ic1ccc2c(c1)Cc1ccccc1-2`: the result was inactive. With `CN(C1CCCCC1)S(=O)(=O)c1ccc2c(c1)OCCCO2`, the outcome was inactive.

Take `COc1cc(/C=N/OCc2ccc([N+](=O)[O-])cc2)ccc1OC(F)F`: the outcome is “inactive [setting not given]”. In the case of `Clc1cc(CSc2nnnn2C2CC2)cc2c1OCCO2`, the outcome was inactive.

For `Cc1noc(C)c1COc1ncnc2sc3c(c12)CCCC3`, the result was inactive. Turning to `CCCN(CC1CC1)Cn1c(=S)sc2ccccc21`, the result was inactive.

Regarding `CC(C)CNC(=O)NC(=O)C1CCCCC1`, the outcome was inactive. The value for `COc1ccc(C2=CC(c3ccc(OC)c(OC)c3)n3ncnc3N2)cc1OC` (centres undefined) was “inactive”. For the compound `Cc1nnc(NC(=O)NCC2(C)CC(NC(=O)Nc3nnc(C)s3)CC(C)(C)C2)s1` (centres undefined), the outcome was inactive. As for `Clc1ccccc1C1Oc2ccccc2C2CC(c3ccc4c(c3)OCCO4)=NN21` (centres undefined), the result was inactive. The value for `Cc1cc(NC(=O)Cn2c(=O)/c(=C\c3ccc(C)s3)s/c2=C\C(=O)C(C)(C)C)no1` was “inactive”. In the case of `Nc1scc[n+]1Cc1cccc2cccnc12` it was “inactive”; in that of `CCNC(=S)N1CCN(S(=O)(=O)c2ccc(Cl)s2)CC1`, “inactive”; in that of `COC(CNc1ncnc2sc3c(c12)CCC3)OC`, “inactive”.

As to `Clc1ccc(Cl)c(-c2ccc(-c3ncc(-c4cccs4)o3)o2)c1`, the outcome was inactive. In the case of `FC(F)Oc1ccc(C2Oc3ccccc3C3CC(c4ccccc4)=NN32)cc1` (centres undefined) it was “inactive”; in that of `CCOC(=O)c1sc2nc(C(C)Sc3ncnc4sc5c(c34)CCC5)[nH]c(=O)c2c1C` (centres undefined), “inactive”; in that of `O=C(Nc1ccccc1)Nc1ccc(Cl)c(Cl)c1`, “active”. For the compound `O=c1c(Cl)c(N2CCCC2)cnn1-c1ccccc1`, the result was inactive. For `Cc1cc(C)c(C)c(S(=O)(=O)N(C)C2CCS(=O)(=O)C2)c1C` (centres undefined), the outcome was inactive. Regarding `CC(C)(C)NC(=O)NC(=O)COC(=O)C1(C)CC1(Cl)Cl` (centres undefined), the result was inactive. In the case of `Clc1cc(Cl)c(N/N=C/c2cn(-c3ccccc3)nc2-c2cc3ccccc3o2)c(Cl)c1`, the outcome was “inactive [setting not given]”. `FC(F)(F)C(=NCc1ccco1)NC1(C(Cl)(Cl)Cl)Oc2ccccc2O1`: the result was inactive. Consider `CC(C)=CCC/C(C)=C/C=N/Nc1ccc([N+](=O)[O-])cc1`, for which the outcome was “inactive [setting not given]”. In the case of `O=[N+]([O-])/C(CN1CCOCC1)=C1/CCCN1` it was “inactive”.

Regarding `CC(N=C1NS(=O)(=O)c2ccccc21)C(=O)OC1CCOC1=O` (centres undefined), the outcome was inactive.

In the case of `O=c1/c(=C/c2ccc(F)cc2)sc2n1CCN=2`, the outcome was inactive.

With `c1ccc(C2=NNC(c3ccccc3)C2)cc1` (centres undefined), the result was inactive. The value for `FC(F)Sc1nc(-c2ccc(Br)cc2)nc2ccccc12` was “inactive”; that for `O=[N+]([O-])c1ccc(NC(=S)N=C2c3ccccc3CN2c2ccc(Cl)cc2)cc1` was “inactive”. On to `CCN(CC)c1ccc([P+](CC)(c2ccc(N(CC)CC)cc2)c2ccc(N(CC)CC)cc2)cc1`, for which the result was inactive. As for `C=CCN=c1scc(-c2ccc(OC)cc2)n1/N=C/c1ccc(OC(F)F)cc1`, the outcome was “inactive [setting not given]”.

Consider `O=c1c(-c2cc3ccccc3o2)coc2ccccc12`, for which the result was inactive. In the case of `NC=C(S(=O)(=O)c1ccc(Cl)cc1)S(=O)(=O)c1ccc(Cl)cc1` it was “inactive”; in that of `S=C(NCCc1ccccc1)N/N=C1\CC2CC=CC12` (centres undefined), “inactive [setting not given]”. The value for `CC1(C)CCCC(C)(C)N1Sc1ccccc1` was “inactive”; that for `NC(=S)c1cccc(Br)c1` was “inactive”; that for `O=C1NNS(=O)(=O)c2ccccc21` was “inactive”. Take `O=[N+]([O-])c1ccc(N=P(c2cccc3ccccc23)(c2cccc3ccccc23)N2CCOCC2)c(Br)c1`: the outcome was inactive. In the case of `C=CCN(CC=C)CC(=O)Nc1sc2c(c1C(N)=O)CCCC2` it was “inactive”; in that of `O=C(NC1=NCCS1)C1CC2CCCC(C1)C2=O` (centres undefined), “inactive”. In the case of `CN(C)C(=O)CN(C)C(=O)CN1C(=O)NC2(CCCCCC2)C1=O` it was “inactive”; in that of `O=C(O)c1sc2cc(F)ccc2c1Cl`, “inactive”. Consider `O=S(=O)(Oc1cccc2cccnc12)c1ccc2ccccc2c1`, for which the outcome was inactive.

For the compound `O=c1oc2ccccc2c(O)c1C=Nc1ccccc1Br`, the result was inactive. The value for `O=S(=O)(c1cc(Br)ccc1Br)N1CCCc2ccccc21` was “inactive”; that for `COC(=O)C(C)N` (centres undefined) was “inactive”. With `CC(C)(C)C1CCC(C(=O)OCC(=O)c2ccc(Cl)s2)CC1` (centres undefined), the result was inactive. In the case of `O=C1NC(c2ccc3c(c2)OCO3)C(C(=O)c2ccccc2)C(O)(C(F)(F)F)N1` (centres undefined), the outcome was inactive.

On to `Clc1ccc(C=Nc2ccc3c(c2)OCO3)c(Cl)c1`, for which the result was inactive.

As for `O=[N+]([O-])c1ccc2[nH]c(O)c(N=Nc3ccc(C(F)(F)F)cc3[N+](=O)[O-])c2c1`, the outcome was inactive. In the case of `Clc1ccc2c(NN=C3c4ccccc4-c4ccccc43)ccnc2c1`, the outcome was active.

On to `O=c1/c(=C/c2ccccc2I)sc2nc3ccccc3n12`, for which the outcome was inactive.

Take `S=c1n(CN2CCOCC2)nc(Cc2cccs2)n1C1CCCCC1`: the result was inactive. In the case of `O=P1(Nc2cc(C(F)(F)F)ccc2Cl)C=C(c2ccccc2)OC(c2ccccc2)=C1` it was “inactive”; in that of `Fc1ccc(Cn2c3[n+](c4ccc(C(F)(F)F)cc42)CCCCC3)cc1`, “inactive”. Consider `NC1=NC(=O)/C(=C\c2ccc3c(c2)OCO3)S1`, for which the result was inactive. With `COc1cc(NC(=S)Nc2ccc(SC(F)F)cc2)cc(OC)c1OC`, the outcome was inactive. Turning to `O=S1(=O)CCC(NS(=O)(=O)c2ccc(Cl)c(Cl)c2)C1` (centres undefined), the outcome was inactive. In the case of `c1ccc(OCc2nc(-c3ccccn3)n[nH]2)cc1` it was “inactive”; in that of `COCCNC(=O)NC(=O)N(C1CCCCC1)S(C)(=O)=O`, “inactive”; in that of `Cc1cc(C(=O)C(C)n2cnc3c2c(=O)n(C)c(=O)n3C)c(C)n1Cc1ccco1` (centres undefined), “inactive”. Take `S=C(N=P(c1ccccc1)(N1CCOCC1)N1CCOCC1)NCc1cn2ccccc2n1`: the outcome was inactive. In the case of `Brc1ccc2nc(-n3nc4ccccc4n3)nc(-c3ccccc3)c2c1`, the result was inactive.

Consider `O=S(=O)(Nc1ncccn1)c1ccc(NC(=S)Nc2cccnc2)cc1`, for which the outcome was inactive. Take `CC(C)N(CCNS(=O)(=O)c1ccccc1)C(C)C`: the result was inactive. In the case of `Cn1/c(=N/N=C/C(Cl)=C/c2ccccc2)sc2ccccc21` it was “inactive [setting not given]”; in that of `CCCCn1c(N)c(N(Cc2ccco2)C(=O)Cn2cnnn2)c(=O)[nH]c1=O`, “inactive”; in that of `CCNc1n[nH]c(=S)s1`, “inactive”. For the compound `c1ccc(CCc2nc(-c3ccncc3)no2)cc1`, the outcome was inactive. On to `CCCc1ccc(C2=C(C)SC3=NS(=O)(=O)CCN32)cc1`, for which the outcome was inactive.

For the compound `Cc1cc2ncn(Cc3ccc(C(C)C)cc3)c2cc1C`, the outcome was inactive. In the case of `Fc1ccc(NC(=S)Nc2ccc(SC(F)F)cc2)cc1Cl` it was “active”. On to `O=[N+]([O-])c1c(Sc2nnnn2-c2ccccc2)nc2sccn12`, for which the outcome was inactive. For the compound `Fc1ccc(-n2c(-c3ccc(Cl)cc3Cl)n[nH]c2=S)cc1Cl`, the outcome was inactive. On to `O=C(CSc1nc2ccccc2nc1SCC(=O)c1cc2ccccc2o1)c1cc2ccccc2o1`, for which the outcome was inactive. The value for `O=C1CN(Cc2csc(-c3cccs3)n2)CCN1` was “inactive”; that for `COc1ccc(OC)c(C2CC(c3ccco3)=NN2S(C)(=O)=O)c1` (centres undefined) was “inactive”; that for `O=C(CSc1ncnc2sc3c(c12)CCC3)N1CCCCC1` was “inactive”.

On to `O=S(=O)(c1ccc(F)cc1F)N1c2cccc3cccc(c23)S1(=O)=O`, for which the outcome was inactive. In the case of `c1nc(N2CCN(c3ncnc4sc5c(c34)CCCC5)CC2)c2c3c(sc2n1)CCCC3` it was “inactive”; in that of `Oc1ccc(-c2onc3ccc(Cl)cc23)cc1`, “inactive”; in that of `Nc1nc(SCC(=O)NCCN2CCOCC2)nc2sc3c(c12)CCC3`, “inactive”. The value for `O=C(CSc1nc2sc3c(c2c(=O)n1C1CCCC1)CCCC3)N1CCCC1` was “inactive”.

Regarding `Cc1nc(SCC(=O)N2CCNC2=O)n(CC(C)C)c1C`, the outcome was inactive.

For `C(=Nc1ccc2c(c1)OCO2)c1ccc2ncccc2c1`, the outcome was inactive.

`S=C1NC(c2ccccc2)=NCN1N(c1ccccc1)c1ccccc1`: the outcome was inactive.

As to `O=S(=O)(Nc1cc(S(=O)(=O)N2CCOCC2)ccc1N1CCCC1)c1cccs1`, the result was inactive. As to `Cn1nnc2c(=O)[nH]cc([N+](=O)[O-])c21`, the result was inactive. On to `C=CCNC(=S)NN=C1c2ccccc2-c2ccccc21`, for which the outcome was inactive.

Consider `COC(=O)CNC(=O)c1ccc([N+](=O)[O-])o1`, for which the result was inactive. Consider `O=C1OCC(CO)(CO)N=C1NNc1ccc(I)cc1`, for which the result was inactive. The value for `O=c1oc2cc(O)c(Cl)cc2c2c1CCCC2` was “inactive”. The value for `S=C(Nc1ccc(Cl)c(Cl)c1)NC12CC3CC(CC(C3)C1)C2` was “inactive”.

For `OC(Cc1nc2ccccc2[nH]1)c1nc2ccccc2[nH]1` (centres undefined), the outcome was inactive.

For the compound `CCOC(=O)C1=C(C)NC2=C(C(=O)CC(C)(C)C2)C1C` (centres undefined), the outcome was inactive.

For the origin of these results see PubChem BioAssay AID1347385 (Zoeller Lab, School of Medicine, Boston University, 2020).
